G9a inh: G9a (human) methyltransferase inhibition. Q96KQ7. G9a H3K9 monomethylation, AlphaScreen, 2 h. Potency, µM (doses to about 102 µM), without a hit: at the highest dose activity, negative = inhibition, hits mostly inhibitors. 8.8% of 350,000 active. AID 504332; also: potency is read from the fitted curve at half-maximal effect; nearly all actives have a fitted effect of over 75% in size
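AlphaScreen read-out: biotin-H3K9 peptide (500 nM) methylation by 20 nM enzyme with 20 uM SAM, 2 h at room temperature after 15 min compound preincubation; anti-monomethyl H3K9 antibody plus donor/acceptor beads, 10 min dark.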
CCT modulator: changes cytosolic chaperonin activity; activity change, % (test concentration not listed), hits read low; AID 651819; purified chaperonin ATPase assay, HTRF ADP detection, 30 min; 0.3% of 360,000 active; in the data active = activity change below about -30%
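ATPase activity: ADP formed was measured by HTRF Transcreener (665/615 nm ratio) after 30 min at 37 deg C with 10 uM ATP. Compounds screened at one 76 uM concentration against 40 or 20 nM TRiC in Tris pH 7.4/KCl/MgCl2/DTT buffer.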
Sfp inh: inhibitors of Bacillus subtilis Sfp phosphopantetheinyl transferase | Q9F4F7 | Biochemical Sfp PPTase activity, qHTS | Potency, µM, without a hit: largest response in the series, negative = inhibition, hits mostly inhibitors | 3.5% of 310,000 active | AID 1490;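 also: the enzyme is Sfp with the accession as filed and its product quenches rhodamine fluorescence; potency is read from the fitted curve at half-maximal effect; 0% = enzyme reaction without inhibitor and -100% = no enzyme wells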
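Reaction rates are the 30-min fluorescence difference (ex 525, em 598 nm) in wells containing 15 nM Sfp, 5 uM rhodamine-CoA and 12.5 uM BHQ-2-YbbR at pH 7.6 with 10 mM MgCl2.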
PLK1 PBD block: inhibitors of human PLK1 polo-box domain binding. Plk1 PBD binding of FITC phosphopeptide, fluorescence polarization. P53350. 2.8% of 360,000 active. Potency, µM, for the others: max response, negative = inhibition, usual class: inhibitors; also: potency is read from the fitted curve at half-maximal effect; series mostly up to about 57 µM; nearly all actives have a fitted effect of over 65% in size
Target sequence (P53350 whole entry, looked up, the tested form may be a part): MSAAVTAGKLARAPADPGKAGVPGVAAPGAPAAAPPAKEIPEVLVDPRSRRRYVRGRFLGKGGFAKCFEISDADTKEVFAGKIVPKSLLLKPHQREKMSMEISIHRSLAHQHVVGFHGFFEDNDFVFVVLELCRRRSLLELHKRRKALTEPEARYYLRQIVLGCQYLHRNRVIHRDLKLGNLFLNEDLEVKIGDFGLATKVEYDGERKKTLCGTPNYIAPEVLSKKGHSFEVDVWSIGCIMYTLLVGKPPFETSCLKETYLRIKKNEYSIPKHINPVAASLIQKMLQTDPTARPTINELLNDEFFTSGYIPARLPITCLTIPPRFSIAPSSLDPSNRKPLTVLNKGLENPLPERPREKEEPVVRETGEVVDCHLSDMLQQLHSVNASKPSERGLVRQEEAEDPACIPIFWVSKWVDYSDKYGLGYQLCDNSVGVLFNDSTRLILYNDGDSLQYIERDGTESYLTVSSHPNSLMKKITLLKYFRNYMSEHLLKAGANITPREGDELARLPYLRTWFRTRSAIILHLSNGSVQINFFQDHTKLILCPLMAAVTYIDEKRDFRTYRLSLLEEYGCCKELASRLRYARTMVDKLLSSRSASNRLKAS
MmCpn inh: M. maripaludis TRiC chaperonin inhibition; purified Mm-Cpn ATPase, ADP Transcreener TR-FRET; Potency, µM (doses to about 76.9 µM), for inactives: at the highest dose activity, negative = inhibition, actives largely listed as inhibitors; 0.031% of 330,000 active; also: potency is read from the fitted curve at half-maximal effect; nearly all actives have a fitted effect of over 80% in size
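Quantitative HTS used 25 nM Mm-CPN and 10 uM ATP in magnesium/KCl Tris buffer, pH 7.4, with 1 mM DTT. Hydrolysis ran 30 min at 37°C; ADP was read by HTRF.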
VDR inhibitor: blocks the human vitamin D receptor; Potency, µM, inactives show max response, negative = inhibition, actives largely listed as inhibitors; P11473; VDR-SRC2-3 peptide fluorescence polarization, 2 h; 0.93% of 400,000 active; also: potency is read from the fitted curve at half-maximal effect
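Inhibition of the VDR/SRC2-3 peptide interaction is quantified by fluorescence polarization. Compounds (23 nl, pintool) incubate with the reagents for 2 hours at ambient room temperature.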
Active calls of the source: *; ? = inconclusive; / = no result shown; ! = a repeat was not active; [ ] = remark or other dose. Hits are enriched below; roughly 10% of the tested compounds scored in any of these assays. Unless noted, calls follow the shape of the dose curve; as a rule, active = well fitted curve in the direction sought with a large enough effect; inconclusive = small, poorly fitted or top-dose-only effect, or another doubt; inactive = no such curve, though single readings can be large; an effect the other way counts as inactive or inconclusive. Unless noted, % is scaled to controls: 0 for no effect and ±100 for the full control effect.

SMILES	G9a inh	CCT modulator	Sfp inh	PLK1 PBD block	MmCpn inh	VDR inhibitor
CCOC(=O)C(=O)Nc1sc(C(=O)N(CC)CC)c(C)c1C#N	50µM*	-2	-13%	-16%	0%	-9%
Cc1ccc(NC(=O)/C(C#N)=C/c2ccc(-c3ccc(Cl)c(C(=O)O)c3)o2)cc1C	-51%[59 µM]	/	/	/	/	-8%
Cc1c(C(=O)OC(C)C(C)C[N+](C)(C)C)oc2ccccc12 (stereo unspecified)	13µM*	-1	5%	-16%	-2%	-3%
COc1cccc(-n2c(Cn3nc(C(F)F)cc3C(F)F)n[nH]c2=S)c1	8.9µM*	2	-16%	-14%	0%	-7%
COc1ccccc1CNN	25µM*	2	-5%	?	-4%	?
Oc1nc(-c2ccc(Br)cc2)n2ccncc12	/	-1	56µM*	-16%	0%	-15%
CN1CCN(c2ccc(S(=O)(=O)N3CCCCC3)cc2NC(=O)/C=C/c2ccc(Cl)c([N+](=O)[O-])c2)CC1	35µM*	1	/	-6%	1%	4%
NC(=O)CC(NSc1ccccc1[N+](=O)[O-])C(=O)O (stereo unspecified)	?	0	50µM*	3.8µM*	/	?
Cc1nn(CCCC(=O)Nc2cc(C(F)(F)F)ccc2Cl)c(=O)c2c1sc1ccccc12	-42%[59 µM]	/	/	/	/	2%
Clc1ccc(-c2cc3ccccc3nc2N2CCOCC2)cc1	210%	0	-7%	15µM*	0%	?
O=C(Nc1ccccc1)Nc1c(F)cccc1F	-19%	-1	9%	-6%	-9%	5%
Cc1ccccc1CNS(=O)(=O)c1c(C)[nH]c(C)c1C(=O)N1CCCCC1	-8%	1	14%	27µM*	-2%	-25%
O=C(c1csnn1)N1CCC[C@@]2(CCN(c3ncccn3)C2)C1	2%[12.7 µM]	/	?	/	/	5%
CCOc1cc(CN2CCCCC2)ccc1OC	-5%[59 µM]	0	7%	-20%	1%	-18%
Cc1ccc(NC(=O)CSC2=C(C#N)C(c3ccc4c(c3)OCO4)C3=C(CCCC3=O)N2)c(C)c1 (stereo unspecified)	50µM*	0	-15%	-14%	?	4%
Clc1ccc(N2CCN(Cc3ccco3)CC2)cc1	5µM*	0	-10%	-14%	1%	12%
O=C(Nc1nnc(S(=O)(=O)N2CCCCCC2)s1)c1ccccc1F	11µM*!	-3	27%	-6%	-7%	-25%
Cc1cc(C)cc(NC(=O)Cn2c3ncccc3c(=O)n2-c2ccc(C)c(C)c2)c1	26%[59 µM]	/	/	/	/	7%
CCOC(=O)C(=CNNc1cccc(Cl)c1)C(=O)OCC	3.5µM*	2	?	9.5µM*	2%	?
CCOC1=C2[C@H](c3ccc(CC)cc3)N(S(=O)(=O)c3ccc(C)cc3)C[C@H]2C(C#N)(C#N)C(C#N)(C#N)C1	/	0	/	17µM*	/	/
COc1ccccc1/C=C1\SC(=S)N(C(C(=O)O)c2ccccc2)C1=O (stereo unspecified)	?	-1	56µM*	24µM*	1%	-2%
CCNc1ncc2nc(CCc3ccccc3)c(=O)n(Cc3cccc(OC)c3)c2n1	8%[0.501 µM]	/	0%	/	/	-15%
O=C(C=Cc1ccccc1)c1cc(Br)ccc1O	/	1	/	-22%	/	?
CCOc1ccc(NC(=O)CN2CCN(C3c4ccccc4-c4ccccc43)CC2)cc1	?	0	18%	-2%	1%	2%
O=C1c2ccccc2C(=O)N1Cc1ccco1	-1%[59 µM]	0	11%	-5%	-1%	-6%
SMILES	G9a inh	CCT modulator	Sfp inh	PLK1 PBD block	MmCpn inh	VDR inhibitor
N#Cc1ccc(Oc2ccc(NC(=O)C3CC=CCC3C(=O)O)cc2)cc1 (stereo unspecified)	12%	-5	7%	2%	1%	-2%
COCCCNC(=O)CSc1nc2cc3c(cc2c(=O)n1CCCCCC(=O)NCc1ccc(OC)cc1)OCO3	8%[59 µM]	/	/	/	/	5%
C=CCc1ccc(OCC(O)CN2CCN(c3ccccc3)CC2)c(OC)c1 (stereo unspecified)	45µM*	-2	-17%	-22%	-1%	-15%
COc1cc(/C=C(/C(=O)c2cccs2)c2nc3ccccc3[nH]2)cc(OC)c1O	-1%[12.7 µM]	-1	-22%	-8%	-5%	50µM*
COc1ccc2ccccc2c1CNCc1ccc(C)cc1	50µM*	-1	-22%	-7%	0%	3%
CCNC(=O)c1ccc2nc(Cc3ccccc3)oc2c1	3%[59 µM]	/	/	/	/	-3%
CCc1cccc(C)c1NC(=O)c1cc(S(=O)(=O)N2CCN(c3ccccc3)CC2)ccc1F	10%[59 µM]	/	/	/	/	17%
CCOC(=O)c1c(NC(=O)c2ccc(S(=O)(=O)N(CC(C)C)CC(C)C)cc2)sc2c1CCN(C(=O)OCC)C2	4%[59 µM]	/	/	/	/	19%
COc1cccc(-c2nccc(NCc3ccccc3)n2)c1	13%[0.501 µM]	/	-20%	/	/	-21%
COc1ccc(CC(=O)NNC(=O)CSc2nnc(Cc3ccc(OC)cc3)n2-c2ccccc2)cc1	10µM*	0	-6%	-5%	2%	-7%
COc1cc(C(=O)NS(=O)(=O)c2ccccc2C)ccc1Cc1cn(C)c2ccc(NC(=O)OC3CCCC3)cc12	?	/	-14%	/	3%	50µM*
CCN1C(=O)C2CCCCN2c2ccc(C(=O)NCCOC)cc21 (stereo unspecified)	79µM*	-1	3%	-13%	-1%	-10%
O=S(=O)(c1cccc2nonc12)N1CCN(c2ccccc2F)CC1	/	0	1%	-4%	0%	14%
CCOC(=O)c1ccc(NC(=S)N2CCCC(C(=O)OCC)C2)cc1 (stereo unspecified)	6%	-3	-1%	-9%	0%	24%
Cc1cc(-c2ccc(/C=N/n3cnnc3)o2)c(C)c([N+](=O)[O-])c1	40µM*	-2	-19%	-15%	2%	-6%
CCOc1ccc(S(=O)(=O)Nc2ccc3c(c2)N(C(C)=O)CCC3)cc1	0%[12.7 µM]	/	/	/	/	2%
Cc1cc(O)c(C(C)C)cc1NC(=O)Nc1ccc([N+](=O)[O-])cc1	/	-1	/	6%	/	12%
Cc1[nH]c(=S)c(C#N)c(C)c1CCC#N	2.8µM*	0	18µM*	?	0%	18%
Cn1cccc1C(=O)N1CCC2(CC1)CCN(c1ccccc1)CC2	-6%[12.7 µM]	/	4%	/	/	-7%
Cc1nc2c(nnn2Cc2ccccc2)c(=O)[nH]1	?	-2	3%	4.7µM*	1%	?
NS(=O)(=O)c1ccc(Nc2nc3ccccc3nc2NS(=O)(=O)c2cccc([N+](=O)[O-])c2)cc1	32µM*	-2	24%	?	5%	?
CCOC(=O)N1CC=C2C(C#N)=C(N)C(C#N)(C#N)[C@H](c3ccsc3)[C@H]2C1	45µM*	0	-6%	-23%	-1%	?
CN(C)S(=O)(=O)c1ccc(NC(=O)C2CC(=O)N(Cc3ccccc3)C2)cc1 (stereo unspecified)	17%	-2	-9%	-10%	-2%	15%
COc1ccccc1CNC(=O)CS(=O)Cc1nc(-c2ccccc2C)oc1C (stereo unspecified)	79µM*	-3	3%	?	-2%	-14%

Assay outcomes deposited in PubChem by National Center for Advancing Translational Sciences (NCATS).
